Bioassay records from PubChem BioAssay.
VACV mCherry inh – vaccinia inhibition (mCherry reporter); Vaccinia virus mCherry reporter infection, fluorescence; 310,000 tested, 0.63% active; Potency, µM (series often up to 36.5 µM), for the others: top-dose activity change, negative = inhibition, hits mostly inhibitors; calls by dose curve; tested in A549 cells; note: % is set by controls: 0 for no effect and ±100 for the full control effect; nearly all actives have a fitted effect of over 35% in size
HCV inhibitor – inhibitors of hepatitis C virus infection. Potency, µM (series often up to 41.8 µM), for inactives: at the highest dose activity change, negative = inhibition, most hits filed as inhibitors. Huh7.5.1 HCVcc-Cre infection, luciferase reporter, 44 h. 340,000 tested, 3.4% active. AID 651820; note: % is set by controls: 0 for no effect and ±100 for the full control effect
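Luciferase read-out (15 sec integration) after a 15 min room-temperature substrate step quantifies HCVcc-Cre infection. Cells, 1,000 per well, had compound added 4 h post-plating, then virus at ~0.5 moi, and were cultured 44 h.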
VACV Venus inh – vaccinia inhibition (Venus reporter). Vaccinia virus Venus reporter expression, fluorescence. Potency, µM (top dose mostly 36.5 µM), inactives show top-dose activity change, negative = inhibition, actives largely listed as inhibitors. 330,000 tested, 0.46% active; calls by dose curve; tested in A549 cells; note: % is set by controls: 0 for no effect and ±100 for the full control effect; nearly all actives have a fitted effect of over 30% in size
NS1 function inh – influenza NS1 inhibition | Potency, µM (highest dose often 46.1 µM), without a hit: at the top dose activity, positive = more growth | AID 2326 | 270,000 tested, 0.4% active; calls by dose curve; note: actives are rising curves; nearly all actives have a fitted effect of over 50% in size
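In this qHTS, NS1 from influenza A is expressed in budding yeast, where it slows growth. Cells are switched from glucose to 2% galactose medium (pH 6.0, -URA), treated with compound, and growth recovery is read at OD600.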
Pf growth 96h – P. falciparum growth inhibition at 96 hours; P. falciparum luciferase reporter growth, 96 h; Potency, µM (series often up to 28.7 µM), for inactives: at the top dose activity change, negative = inhibition, usual class: inhibitors; 320,000 tested, 6.9% active; note: % is set by controls: 0 for no effect and ±100 for the full control effect
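Infected RBCs, 2% Hct / 0.05% parasitemia final; luciferase-reporter P. falciparum; cpd 96 h, 37 C, 5% CO2; luciferase detection reagent; luminescence.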
Pf growth 48h – inhibits P. falciparum growth in the first generation, 48 h; P. falciparum luciferase growth in erythrocytes, 48 h; Potency, µM (top dose mostly 28.7 µM), for inactives: at the top dose activity change, negative = inhibition, usual class: inhibitors; 310,000 tested, 5.9% active; AID 504832; note: % is set by controls: 0 for no effect and ±100 for the full control effect
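In quantitative HTS format, infected erythrocytes bearing luciferase-reporter parasites were treated for a single generation at 37 C. Luminescence after adding detection reagent served as the growth measure.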
An asterisk follows results filed as active; i = inactive; ? = inconclusive; . = not tested or not shown; [ ] = remark or other dose. A selection: hits, their analogues and other compounds. The true share with any hit is near 11%. Unless noted, calls come from the whole dose curve; as a rule, active = well fitted inhibition curve with a large enough effect; inconclusive = small, poorly fitted or top-dose-only effect, or another doubt; inactive = no such curve, though single readings can be large or run the other way. Potency is the fitted concentration of half-maximal effect.

SMILES	VACV mCherry inh	HCV inhibitor	VACV Venus inh	NS1 function inh	Pf growth 96h	Pf growth 48h
C=CCn1c(SCC(=O)Nc2cc(OC)c(NC(=O)c3ccco3)cc2OC)nnc1-c1ccncc1	i	?	-8%	16%	?	24%
COc1ccc(S(=O)(=O)n2cnc3ccccc32)cc1OC	.	10%	.	-4%	-12%	18%
CC12CCC(=O)C=C1CCC1C2CCC2(C)C(O)CCC12 (stereo not drawn)	13%	-11%	-7%	-11%	49%	-18%
COCCCNc1oc(COc2ccc(Cl)cc2Cl)nc1C#N	.	-9%	?	-71%	13µM*	.
CCCCc1nc(N2CCN(C(=O)c3ccco3)CC2)c(C#N)c2c1CCCC2	.	14µM*	.	-33%	?	9.3µM*
Cc1ccc(-c2nc(NC(=O)c3cc(C(C)(C)C)nn3C)sc2C)cc1Cl	-16%	?	-11%	-4%	2.1µM*	1.9µM*
Cc1ccc(C)c(N2CCN(C(=O)CCn3c(=O)[nH]c4ccccc4c3=O)CC2)c1	-27%	.	-20%	.	.	.
O=C(Nc1ccc(Br)cc1)C1CCCN1S(=O)(=O)c1cccs1 (stereo not drawn)	.	?	?	-32%	3.7µM*	.
COc1ccc(CN(C(=O)CNC(=O)c2ccco2)C(C(=O)NCC2CCCO2)c2ccccc2)cc1 (stereo not drawn)	-12%	30%	-19%	-4%	2.3µM*	-4%
COC(=O)[C@@H]1CC[C@H](C)[C@@H](c2ccc(C)cc2)N1C(=O)c1ccc(/C=N/OCC[C@@H]2C=C[C@H](OC(C)=O)[C@@H](COC(C)=O)O2)cc1	.	6%[8.37 µM]	.	?	10µM*	?
O=C(Nc1cccc(NC(=O)c2cccs2)c1)c1ccc2c(c1)OCO2	?	?	-26%	-12%	0%	9%
CC(C)CCCC(C)NC(=O)c1cc(S(=O)(=O)N2CCCCC2)ccc1N1CCOCC1 (stereo not drawn)	.	11µM*	.	.	9.3µM*	?
CC1CCc2c(nc3ncnn3c2N2CCN(c3ccccc3F)CC2)C1 (stereo not drawn)	-14%	-17%	-10%	-15%	?	?
Cc1nn(-c2ccccc2)c(Cl)c1/C=N/Nc1nc2ccccc2[nH]1	.	-6%	.	2%	0.74µM*	0.74µM*
CCc1ccc(C2Sc3ccccc3NC3=C2C(=O)c2ccccc23)cc1 (stereo not drawn)	-13%	.	-11%	.	.	.
CC(C)Oc1ccc(S(=O)(=O)N2CCOCC2)cc1NC(=O)C1CCCCC1	.	-4%	.	.	?	?
CCCOc1ccc2oc(=O)c3c(c2c1)CCCN3C(=O)CN1CCN(C(=O)c2ccco2)CC1	.	-17%	.	-24%	1%	-22%
CCc1cc2c(=O)c(Oc3ccccc3F)c(C)oc2c(CN(C)C)c1O	.	13%	.	7%	21%	8.3µM*
COc1ccc(CN2C(=O)CCCc3ccccc32)cc1	-9%	-4%	?	-9%	-14%	?
COc1cccc(C(=O)NCC(c2ccco2)N2CCc3ccccc3C2)c1 (stereo not drawn)	-11%	9%	-3%	.	-21%	?
COc1ccc(-c2nc3cnccn3c2NCc2ccccc2)cc1SC1CCCCC1	?	10µM*	-21%	.	13µM*	?
Cc1cc(Cl)c(C(=O)Nc2cccc(C(F)(F)F)c2)c(C)n1	.	-13%	.	12%	?	-6%
COc1ccc(C(C(=O)NC2CCCC2)N(Cc2cccnc2)C(=O)Cc2cccs2)cc1OC (stereo not drawn)	-4%	18%	-14%	4%	-8%	-14%
C=CCc1ccc(O)c(-c2ccc(O)c(CC=C)c2)c1	?	?	?	-67%	8.3µM*	?
CCOc1ccc(N(CC(=O)NCCc2ccccc2)C(=O)c2csnn2)cc1	-5%	-4%	18%	6%	?	?
Cc1cc([N+](=O)[O-])ccc1NC(=O)CN1CCN(Cc2ccccc2)CC1	.	?	.	12%	?	0%
C/C(CC(=O)Nc1ccc(N(C)C)cc1)=N\NC(=O)c1ccc([N+](=O)[O-])cc1Cl	-4%	13%	-8%	9%	6%	-3%
